This excerpt belongs to a sample that is enriched for hits.
Pf Dd2 inh: blocks in vitro growth of P. falciparum Dd2. P. falciparum Dd2 growth, SYBR Green, 72 h. Potency, µM (highest dose often 28.9 µM), inactives show top-dose activity, negative = inhibition, most hits filed as inhibitors. 120,000 compounds, 4.3% hits; active = well fitted inhibition curve with a large enough effect;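 note: plate controls were DMSO vehicle for no effect and reference drug for full effect; nearly all actives have a fitted effect of over 65% in size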
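Infected erythrocytes (Dd2, 0.3% parasitemia, 2.5% hematocrit final) are added to compound in RPMI-1640/Albumax II medium, grown 72 h at 37C in low oxygen, then lysed with saponin/Triton-X containing SYBR Green and read by fluorescence.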
Starred values were filed as active, the others as inactive; i = inactive; [ ] = another dose, or the depositor's remark. Potency is the fitted concentration of half-maximal effect.

SMILES	Pf Dd2 inh
CCc1csc(CNC(=O)c2ccc(N(C)Cc3nonc3C)nc2)n1	-4%
CC(=O)Nc1ccc(NC(=O)CC2Sc3ccccc3NC2=O)cc1 (stereo unspecified)	16%
Cc1cn2nc(-c3nc(C4CCCN(C(=O)c5sccc5C)C4)no3)cc2c(=O)[nH]1 (stereo unspecified)	4.5µM*
CN(C(=O)c1ccc(F)cc1)C1CCCc2ccccc21 (stereo unspecified)	i
c1ccc(-c2nc(CC3CCCNC3)no2)cc1 (stereo unspecified)	i
CC(=O)N1CC2(CCCN2C2COC2)Cc2ccccc21 (stereo unspecified)	3%[44.1 µM]
COCCn1c(C)cnc1CCNC(=O)c1ccc(OC)nc1	-17%
COc1ccc(C2C(C(=O)Nc3ccc(C)cc3C)=C(C)Nc3nc(SC)nn32)cc1OC (stereo unspecified)	15%
COc1cc(Cl)cc(CN2CCC3(CCOCC3)CC2)c1OC	-22%
O=C(Cc1cccnc1)N1CCC(N2CC(OCC3CC3)C23CCCCC3)CC1 (stereo unspecified)	7.9µM*
CCCCC(=O)N(CCC)CC1CCOC1 (stereo unspecified)	14%[5.79 µM]
COc1cc2c(cc1OC)C(CNC(=O)c1cccs1)N(C(=O)Nc1ccc(C)cc1)CC2 (stereo unspecified)	-3%
CCOc1ccccc1C(=O)Nc1ccc(S(=O)(=O)Nc2nc(C)cc(C)n2)cc1	-4%
CCn1cc(S(=O)(=O)N2CCCCC2c2nc(-c3ccncc3)n[nH]2)cn1 (stereo unspecified)	-10%
O=C1C(N2CCN(Cc3cccnc3)CC2)CCN1CCc1ccccc1 (stereo unspecified)	i
COc1ccccc1CNC(=O)C1CCN(C(=O)c2ncn3c2COC(c2ccccc2)C3)CC1 (stereo unspecified)	-23%
COc1ccc(CN2CC3(CCN(S(=O)(=O)Cc4ccccc4F)CC3)C2=O)cc1	-1%
C=CCN1CCN(C(=O)[C@@H]2C[C@@H](O)CN2C2CCN(C(=O)c3cccc(OC)c3)CC2)CC1	-18%
COc1ccc(C(=O)N2CCC3(CC2)NC(=O)N(c2cccc(F)c2)N3)cc1F	i
COc1cc2c(cc1OC)C(CNC(=O)c1ccc(C)cc1)N(C(=O)NC(C)C)CC2 (stereo unspecified)	-2%
COc1ccc2[nH]c(C(=O)NCC(=O)N3CCCCCCNC(=O)CC3c3ccccc3)cc2c1 (stereo unspecified)	5µM*
Cc1ccc(Cc2nc3ccccc3nc2SCC(=O)N2CCC(C)CC2)cc1	10µM*
c1ccc(Cn2nc(C3CCOC3)nc2-c2ccoc2)cc1 (stereo unspecified)	-2%
CCCn1c(C)cnc1CC1CCN(C(=O)c2ccccn2)C1 (stereo unspecified)	19%
C=Cc1ccc(CSc2nc(-c3ccccc3C)nc3c2Cc2c(CO)cnc(C)c2O3)cc1	5.6µM*
SMILES	Pf Dd2 inh
CCOCCn1c(=O)[nH]c2cc(C(=O)NCc3sc(C)nc3C)ccc21	-14%
O=C(NCC1CCN(c2cc(-c3ccccc3)[nH]n2)CC1)c1ccc[nH]c1=O	-28%
COc1ccccc1-c1cccc(COc2ccc3c(cnn3CC[S+](C)(=O)[O-])c2)c1	-29%[44.1 µM]
O=C(Nc1ccc(Cl)cc1Cl)c1ccnc2[nH]ccc12	-12%
Cc1ccc(CNCc2c(C(=O)O)n(Cc3ccccc3C)c3cc(C)ccc23)cc1	3.2µM*
CCOC(=O)CSc1nc2ccc(NC(=O)c3ccc(C)cc3)cc2s1	1%
CSCC[C@@H]1NC(=O)c2cc(NC(=O)CCc3ccc4c(c3)CCO4)ccc2NC1=O	-15%
O=C1COCCN1C1CCN([S+](=O)([O-])c2ccccc2)CC1	29%
O=C(NCCc1ccncc1)C1CN(C(=O)Cc2ccccc2Cl)CC12CCOCC2 (stereo unspecified)	9%
O=C(CC1CCCN(c2cnn(CC3CC3)c(=O)c2)C1)NCc1ccc(F)cc1 (stereo unspecified)	i
COc1cccc(N2C(=O)NC(=NC3CCCCC3)C23CCN(Cc2cccn2C)CC3)c1	-20%
O=C1CCCN1CCCN1C(=O)[C@H]2CN(Cc3ccccc3Cl)C[C@H]2C1=O	i
COc1ccc(CNC(=O)Cn2c(C)cc3nc4n(c(=O)c32)CCCC4)cc1OC	-20%
O=C(CN1CCCCCCC1)N1CCCC2(CCNC2)C1 (stereo unspecified)	7%
CCC1Oc2ccc(NC(=O)c3cccs3)cc2CN(Cc2ccc(OC)cc2)C1=O (stereo unspecified)	i
Cn1c(=O)n([C@H]2CCCN(C(=O)C3CC3)C2)c2ncccc21	-5%
O=C(/C=C/c1cn(CC(O)CN2CCCCCC2)c2ccccc12)c1ccccc1 (stereo unspecified)	10µM*
O=C(NCCSc1c[nH]c2ccccc12)c1ccc(Cl)cc1	-2%
Clc1ccc(-c2cnc([C@@H]3COCCN3C3CCOCC3)[nH]2)cc1	i
O=C(Cn1ccccc1=O)N1CCC(N2CCSCC2)CC1	-17%
COc1ccc(NC(=O)Cn2c(N3CCC(C)CC3)nc(C)cc2=O)cc1	-21%
CC(C)CCNC(=O)C1N(C(C)C)C(=O)C12CCCCC2 (stereo unspecified)	i
Cc1ccc(-n2nc(C(=O)N3CCN(c4cc(C)ccc4C)CC3)c3c4ccccc4n(C)c3c2=O)cc1	31%
COc1ccc2c(c1)nc1n2[C@@H](CN(Cc2nccs2)Cc2nccs2)COC1	-25%[44.1 µM]
Cc1ccc(OCC(=O)c2ccc3c(c2)N(CCCC(=O)N2CCOCC2)C(=O)CO3)cc1C	i
SMILES	Pf Dd2 inh
O=C(c1ccccc1F)N1CCC2(Cc3ccccc3NC2=O)C1 (stereo unspecified)	i
O=C(Nc1nc2n(n1)C(c1ccccc1)C=C(c1ccccc1)N2)c1ccc(Cl)c([N+](=O)[O-])c1 (stereo unspecified)	8.9µM*
O=S(=O)(NCC1(COc2ccc(C(F)(F)F)cn2)C[C@@H](O)[C@@H](O)C1)c1ccc(F)cc1 (stereo partly specified)	i
Cc1cccc(NC(=O)C2CCN(C(=O)c3ncn4c3COC(c3ccccc3)C4)CC2)c1 (stereo unspecified)	i
Cc1cc(C(=O)N2CC[C@H](CO)[C@H](O)C2)cc2sc(N)nc12	-6%
O=C(CCc1cc2ccccc2[nH]c1=O)NCc1ccco1	-12%
COc1ccccc1N1CCN(C(=O)CSc2nc(-c3ccc(C(C)C)cc3)no2)CC1	0.35µM*
CN(Cc1ccc(-c2ccccc2)cc1)C(=O)Cc1ccc(F)cc1	-4%[44.1 µM]
Cn1ccnc1CNC(=O)C[C@@H]1C[C@H]2O[C@H](CNC(=O)NC3CCCCC3)[C@@H](O)[C@H]2O1	2%
COc1ccc(-c2cc(C(F)(F)F)n3nc(C(=O)Nc4cccc(Cl)c4C)cc3n2)cc1	39%
COc1ccccc1CC(=O)NCCn1cccc1-c1nc(-c2ccccc2)no1	8.9µM*
O=C1NC(=NC2CCCC2)C2(CCCN(Cc3ccccc3)C2)N1c1cc(F)cc(F)c1 (stereo unspecified)	-22%
CCN1CCN(C(=O)Cn2c(-c3cccs3)cc3ccccc32)CC1	-21%
O=C1COc2ccc(-c3cccnc3)nc2CN1Cc1ccc(C(F)(F)F)cc1	-25%[44.1 µM]
COc1cccc2sc(N(Cc3cccnc3)C(=O)Cc3ccccc3)nc12	i
O=S(=O)(c1cccc(Cl)c1)n1c(/C=C/c2ccccc2Cl)nc2ccccc21	i
Cc1nc(C2CC(O)C2)cc(N(C)Cc2ccc3c(c2)OCO3)n1 (stereo unspecified)	-3%
CS(=O)(=O)N1CCC(C2CCN(Cc3ccc(Br)o3)C2)CC1 (stereo unspecified)	4.5µM*
Cc1ccc(C(=O)CSc2nc3cc(C(=O)NC4CCCC4)ccc3c(=O)n2CC2CCCO2)c(C)c1 (stereo unspecified)	-3%
Cn1c2ccccc2c2cnn(CC(=O)NCc3ccc(Cl)cc3)c(=O)c21	22%
COCCc1nn2c(=O)cc(COC(=O)c3ccc(Br)cc3)nc2s1	-14%
CN(C)c1ccc(-c2nc3cnccn3c2Nc2cccc(C(F)(F)F)c2)cc1	8.9µM*
COCc1cn(C[C@H]2C[C@@H](NC(=O)c3cc(C)on3)[C@H](O)[C@@H]2O)nn1	3%[44.1 µM]

Screens as filed in PubChem.
